# Screens from PubChem.
# Shown are actives, neighbours in structure and some others; about 4.7% of the full set was active somewhere.
# TIM10 inh – growth inhibitors of TIM10 yeast strain; S. cerevisiae TIM10 strain growth, BacTiter-Glo luminescence, 24 h; actives 1.4% (n = 330,000); inhibition, % at 10 µM;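 active = inhibition of 40% or more at the single tested concentration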;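 note: wild-type TIM10 isogenic control strain grown at permissive 25 °C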
# tim23-1 inh – inhibits growth of tim23-1 mutant yeast | actives 1.3% (n = 330,000) | S. cerevisiae tim23-1 growth, BacTiter-Glo luminescence, 24 h | AID 463212 | inhibition, % at 20 µM;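 active = growth inhibition of the mutant yeast at or above 50%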;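 note: temperature-sensitive mutant grown at 25 °C; plate controls were DMSO-treated mutant yeast for no effect and medium wells lacking yeast for full effect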
# SKKanGAS inh – blocks kanamycin growth of S. pyogenes SKKanGAS strain; BacTiter-Glo, 6 h; inhibition, % at 7.5 µM; actives 1.3% (n = 300,000);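 active = mean replicate score, as percent of positive control median, at least 50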;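 note: strain carries kanamycin resistance gene driven by streptokinase promoter and grows in 40 µg/ml kanamycin; loss of luminescence reflects streptokinase promoter inhibition or plain growth inhibition; 0% = median of DMSO wells and 100% = positive control at its reference dose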
# Calb FLC – affects C. albicans growth with fluconazole; C. albicans CaCi-2 (fluconazole-resistant clinical isolate) + fluconazole, Alamar Blue growth, 48 h; growth inhibition, % (concentration not given with the values); actives 0.57% (n = 300,000); AID 1979;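 active = growth inhibition above about 58% in most replicates, limit read from the data, passing the limit was not always enough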;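 note: all wells also contain fluconazole at 8 µg/ml as a sub-toxic cotreatment; 0% = median of DMSO wells and 100% = median of geldanamycin control wells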
# PfHsp90 yeast 2 – reduces growth (ATP signal) of yeast expressing P. falciparum Hsp90 | S. cerevisiae expressing PfHsp90, BacTiter-Glo ATP, 48 h; yeast lacking PDR1 and PDR3 efflux regulators | inhibition, % at 9.4 µM | actives 0.32% (n = 310,000) | AID 504621;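 active = every replicate shows inhibition above about 80%, whatever the replicate mean, limit read from the data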;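 note: 0% = DMSO neutral controls and 100% = 20 µM radicicol positive controls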
# tim10-1 inh – inhibits growth of tim10-1 mutant yeast; S. cerevisiae tim10-1 ts strain growth, BacTiter-Glo, 24 h; actives 2.2% (n = 330,000); inhibition, % at 20 µM;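 active = inhibition of at least 40%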;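 note: mutant grown at 25 °C; 0% = DMSO wells with yeast and 100% = wells holding no yeast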
# tim10-1 conf – confirmation of tim10-1 mutant yeast growth inhibitors | shares compounds with tim10-1 inh | S. cerevisiae tim10-1 ts strain growth, BacTiter-Glo, 24 h | inhibition, % at 20 µM | actives 56% (n = 7,400);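 active = inhibition of yeast growth at or above a set limit in either of two repeat tests at 20 µM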;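 note: tim10-1 mutant grown at permissive 25 °C to find synthetic lethal compounds; 0% = DMSO yeast wells and 100% = medium wells without yeast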
# * marks the source's active call; other numbers are inactive results; u = inconclusive; x = no result shown.
SMILES,TIM10 inh,tim23-1 inh,SKKanGAS inh,Calb FLC,PfHsp90 yeast 2,tim10-1 inh,tim10-1 conf
Cc1c(C(=O)Nc2ccc3c(c2)OCCO3)sc2ncnc(N3CCCCC3C)c12 (stereo not given),5,46,-17,3,-42,46*,20
O=C(CCNc1ccc(Cc2ccncc2)cc1)c1cccc([N+](=O)[O-])c1,31,23,3,-5,-1,43*,34*
c1ccc(-n2nnnc2SCc2cccc3nsnc23)cc1,23,36,5,9,-8,40*,33*
O=C(CN1C(=O)c2ccc([N+](=O)[O-])cc2C1=O)Nc1ccccc1N1CCCC1,10,11,-2,-1,9,2,x
Cc1cc(Cl)c2oc(C(=O)N(C)C3CCOC3)c(C)c2c1 (stereo not given),-10,40,-6,0,2,41*,-10
CC1CCC(NC(=O)c2cc3c(=O)n(C)c4ccccc4c3n2C)CC1 (stereo not given),21,27,-6,10,x,40*,29
O=C1NC2(NN1c1ccccc1)C1CC3CC(C1)CC2C3 (stereo not given),-2,-6,-2,-9,-27,-2,x
O=C(Cc1ccccc1)NNS(=O)(=O)c1ccccc1[N+](=O)[O-],6,-1,5,-2,4,-12,x
COc1ccc2c(c1)CC/C(=C/c1cc(OC)c(OC)c(OC)c1)C2=O,3,34,-8,12,9,18,x
O=c1cc(-c2ccccc2)[nH]n1-c1ccc([N+](=O)[O-])cc1,23,25,51*,19,2,43*,30
COc1ccc(C(=O)/C=C2\Sc3ccccc3N2C)cc1,11,40,-8,0,10,13,x
Cc1ccc(NC(=S)NNC(=O)c2ccccc2OC(F)F)cc1,29,17,-1,3,-4,40*,39*
C/C(=N\NC(=S)Nc1c(C)cccc1C)c1ccc(O)cc1,-10,27,14,-11,20,12,x
C#CC1CCCCC1NC(=O)Nc1cnccc1C(F)(F)F (stereo not given),10,18,0,-3,-3,0,x
COc1ccc(S(=O)(=O)N2CCN(Cc3cccnc3)CC2)cc1,0,0,-4,-5,15,-15,x
O=C(Oc1cccc2ccccc12)c1cc(Cl)nc2ccccc12,16,24,29,26,5,18,x
Cc1cc(C(=O)N/N=C/c2c(C)[nH]n(-c3ccccc3)c2=O)n[nH]1,3,10,13,0,26,15,x
O=C(O)Cc1coc2ccc3ccccc3c12,17,41,-4,19,x,44*,48*
CC(=O)C[C@H](O)CC(=O)[C@@H]1OC(=O)CCCCC/C=C/Cc2ccccc21,17,20,x,x,-10,13,x
CCc1cccc(CC)c1NC(=O)COC(=O)c1ccccc1-c1nc2ccccc2s1,10,26,8,2,0,44*,19
COc1ccc(C(=O)OCC(=O)NCc2ccc3c(c2)OCO3)cc1S(=O)(=O)N1CCOCC1,-2,2,x,x,x,-12,x
COc1ccc(NCc2nc3ccccc3n2CCOc2ccc(C)cc2)cc1,17,49,12,16,5,50*,29
COC(=O)c1cc(NC(=O)c2cccnc2)cc(C(=O)OC)c1,7,16,0,40,-6,13,x
COc1ccccc1N1CN(S(=O)(=O)c2ccc(C)cc2)c2nc3ccccc3nc21,4,15,x,x,x,14,x
CCC(=NCc1ccccc1)c1c(C(F)(F)F)[nH]n(-c2nc3ccccc3s2)c1=O,18,38,13,-16,3,46*,35*
SMILES,TIM10 inh,tim23-1 inh,SKKanGAS inh,Calb FLC,PfHsp90 yeast 2,tim10-1 inh,tim10-1 conf
CC(=O)N(C(C)=O)C1=C(C#N)C2(CCCCC2)Cc2ccccc21,34,50,0,u,-15,47*,34*
COC(=O)c1ccsc1NC(=O)CCS(=O)(=O)c1ccc(Cl)cc1,32,46,-6,26,-6,56*,59*
Cc1[nH]n(-c2ccccc2)c(=O)c1N=Nc1ccccc1C(=O)N1CCOCC1,13,41,6,6,-22,28,x
CCN(CC)C(=O)c1sc(NC(=O)c2cccs2)c(C#N)c1C,16,33,-9,43,22,44*,25
CN(C)c1ccc(C(=O)c2ccc(O)cc2O)cc1,20,49,-1,3,-10,41*,27
Cn1c(O)c(N=NC(=O)C2COc3ccccc3O2)c2ccccc21 (stereo not given),21,39,9,32,6,22,x
CCOc1ccc(N2CC(C(=O)N3CCCc4ccccc43)CC2=O)cc1 (stereo not given),14,35,4,2,-1,41*,20
Cc1cc(C(=O)C(C)OC(=O)c2ccc(NC(=O)CC#N)cc2)c(C)n1-c1ccccc1 (stereo not given),26,34,17,0,-22,42*,19
CCC(Oc1ccccc1)C(=O)Nc1ncc([N+](=O)[O-])s1 (stereo not given),19,47,9,94*,-42,42*,55*
CCCc1cc(=O)[nH]c(SCC(=O)NC2(C#N)CCCCC2)n1,4,-3,x,x,x,-6,x
O=C(Oc1cc2oc(=O)c3c(c2cc1Cl)CCCC3)c1cccs1,23,31,31,95*,-4,43*,17
Cc1noc(C)c1S(=O)(=O)Nc1ccc2c(c1)CC(=O)N([C@H](C)CO)C[C@H](C)[C@@H](CN(C)CC1CC1)O2,-3,16,x,x,0,9,x
Cc1sc2ncnc(N3CCN(CCOc4ccc(Cl)cc4)CC3)c2c1C,27,31,2,u,-10,45*,32*
Cc1nnc(SCc2cc(=O)oc3ccc4ccccc4c23)n1Cc1ccccc1,15,44,6,-2,3,46*,24
Cc1cccc(CN2C(=O)/C(=C\c3ccc(C(=O)NCCN4CCOCC4)cc3)Sc3ccccc32)c1,10,35,7,-5,41,42*,10
CCCc1nc(SCC(=O)NCC2CCCO2)c2c(=O)n(C)c(=O)n(C)c2n1 (stereo not given),-1,7,-2,-6,-15,-9,x
COc1ccccc1CNC(=O)CNC(=O)N1CC(=O)Nc2ccccc21,7,2,0,-4,-17,-9,x
Cc1cccc(N2C(=O)CC(Cn3nc(C)cc3C)C2=O)c1 (stereo not given),-1,4,10,-2,5,9,x
